Measured values taken from PubChem BioAssay AID463173 (ICCB-Longwood Screening Facility, Harvard Medical School, 2010).
Out of some 52,000 compounds screened, about 4,300 (8.3%) were called active. This is one part of a sample in which actives are shown more often than they occur. Cut-off read from the data, not from the text of the source: active = survival mostly below about 52% (no sharp cut-off); inactive = mostly above about 56%.

These compounds were tested on DeltatarO mutant (assay: S. aureus survival, RN4220 and DeltatarO strains – OD600, teichoic acid synthesis inhibitors, primary screen (AID 463173)). Settings: S. aureus RN4220 wild type/DeltatarO growth, OD600, 18 h, hits give low values, screened at 18.75 µg/mL (by protocol).

| SMILES | survival |
| --- | --- |
| Cc1cccc(OCc2nnc(SCC(=O)N3c4ccccc4CCc4ccccc43)o2)c1 | 99% (inactive) |
| Cn1c(=O)c2c(nc(SCC(=O)Nc3ccccc3)n2Cc2ccccc2F)n(C)c1=O | 43% (active) |
| Cc1ccc(NC(=O)n2ncc3c(C)cccc32)c(C)c1 | 85% (inactive) |
| COc1ccccc1NC(=O)CN(c1cc(C)cc(C)c1)S(=O)(=O)c1c(C)[nH]c(=O)[nH]c1=O | 118% (inactive) |
| COc1ccc(CCNc2nc3cc(OC)c(OC)cc3c3nc(-c4cccnc4)nn23)cc1OC | 117% (inactive) |
| COc1cc(Cl)c(C)cc1NC(=O)CCc1c(C)nc2cc(-c3cccc(F)c3)nn2c1C | 74% (inactive) |
| O=C(Nc1cccc(-c2nc3ccccc3[nH]2)c1)c1ccccc1F | 29% (active) |
| CC(C)Sc1ncc(Cl)c(C(=O)Nc2ccc(S(=O)(=O)N3CCCCC3)cc2)n1 | 57% (inactive) |
| CCCC1=Nc2cc(C(=O)NCCc3ccc(OC)cc3OC)ccc2Sc2ccccc21 | 99% (inactive) |
| CCCC(O)c1nc2ccccc2n1CCCCOc1ccc(OC)cc1 (configuration not stated) | 52% (inactive) |
| COc1cccc(C2CC(=O)N(c3ccc(F)cc3)C3=C2C(=O)OC3)c1OC (configuration not stated) | 75% (inactive) |
| CCCN(CCC)C(=O)Cn1c(=O)n(-c2ccc(CC)cc2)c(=O)c2c3c(sc21)CCC3 | 110% (inactive) |
| CC(C)C(OC(=O)c1cc2occc2n1C(C)C)C(=O)NCC1CCCO1 (configuration not stated) | 67% (inactive) |
| Cc1ccc(-n2nc(CO)c(C(=O)NCc3cccnc3)n2)cc1 | 90% (inactive) |
| Cc1cc(C)c(-c2n[nH]c3c2C(c2ccccc2F)N(CCO)C3=O)c(O)c1 (configuration not stated) | 77% (inactive) |
| CSc1cccc(NC(=O)Cn2c(=O)n(Cc3ccccc3)c(=O)c3sc4ccccc4c32)c1 | 91% (inactive) |
| COc1cc(OC)c(NC(=O)c2ccc3c(Cl)c4c(nc3c2)CCCC4)cc1Cl | 85% (inactive) |
| Cc1ccc(Cl)cc1NC(=O)Cn1c(=O)oc2cc(S(=O)(=O)N3CCCC3)ccc21 | 81% (inactive) |
| COc1ccc(CCNC(=O)c2ccc3c(c2)sc2nc(-c4ccccc4)cn23)cc1OC | 47% (active) |
| CN1CCN(Cc2nnnn2CC2CCCO2)CC1 (configuration not stated) | 95% (inactive) |
| OP(Oc1ccccc1)(Oc1ccccc1)=P(O)(Oc1ccccc1)Oc1ccccc1 | 97% (inactive) |
| CCSc1ncc(Cl)c(C(=O)N(Cc2ccccc2Cl)C2CCS(=O)(=O)C2)n1 (configuration not stated) | 83% (inactive) |

| SMILES | survival |
| --- | --- |
| Cc1nn(-c2ccc(N3CCCCC3)nn2)c(C)c1CCC(=O)NCc1ccc(Cl)cc1 | 79% (inactive) |
| COc1ccc(C2=C(C)C(=NCCCN3CCN(c4cc(Cl)ccc4C)CC3)NS2(=O)=O)cc1 | 59% (inactive) |
| COc1ccc(-n2ccnc(NCCc3ccc(S(N)(=O)=O)cc3)c2=O)cc1 | 66% (inactive) |
| COc1ccccc1Nc1nc(C)nc(N)c1S(=O)(=O)c1ccccc1 | 84% (inactive) |
| CCc1ccc2[nH]c(=O)c(CN(CCCN3CCOCC3)C(=S)NC)cc2c1 | 88% (inactive) |
| O=C(NCCc1csc(-c2cccc(F)c2)n1)c1ccc(Br)o1 | 83% (inactive) |
| Cc1ccc(NC(=O)c2sc3ccccc3c2Cl)cc1 | 66% (inactive) |
| Cc1ccc(CNC(=O)CCCn2c(=O)[nH]c3ccc(Br)cc3c2=O)cc1 | 87% (inactive) |
| CCc1ccc(CNC(=O)CCn2nc(C)c3c(C)n(-c4ccccc4)nc3c2=O)cc1 | 55% (inactive) |
| CCc1ccc(N2CC(c3nc4ccccc4n3Cc3ccccc3C)CC2=O)cc1 (configuration not stated) | 52% (active) |
| O=C(NC1CC(=O)N(c2cccc(F)c2)C1)c1ccc(S(=O)(=O)N2CCCCC2)cc1 (configuration not stated) | 91% (inactive) |
| COc1ccc(NC(=O)Cn2cnc3c(oc4ccccc43)c2=O)cc1OC | 79% (inactive) |
| CCC1CCCCN1C(=O)CSc1nc(-c2ccc(OC)cc2)cc(C(F)(F)F)n1 (configuration not stated) | 1% (active) |
| Cc1nn(-c2ccccc2)c2sc(C(=O)Nc3ccc(Cl)cc3Cl)cc12 | 71% (inactive) |
| COCCn1c(CCC(=O)Nc2ccc(C)c(Cl)c2)nc2cccnc21 | 84% (inactive) |
| O=C(CCSc1nnc(-c2ccco2)o1)Nc1ccccc1 | 86% (inactive) |
| O=C(Nc1nnc(S(=O)(=O)N2CCOCC2)s1)c1ccccc1F | 86% (inactive) |
| COc1ccccc1CNC(=O)CCC1N=C2c3ccccc3N=C(SCc3cccc(Cl)c3)N2C1=O (configuration not stated) | 49% (inactive) |
| COc1cccc2c1Oc1nc(-c3ccccc3)nc(SCC(=O)N3CCCCC3)c1C2 | 100% (inactive) |
| CCCN1CCN(CCCNC(=O)c2cc3c(Cl)nc4ccccc4c3s2)CC1 | 116% (inactive) |
| Cc1cc(C)cc(NC(=O)Cn2c(-c3cncs3)nc3ccccc32)c1 | 37% (active) |
| CCc1ccc(Nc2nc3ccccc3c3nnc(C)n23)cc1 | 92% (inactive) |

| SMILES | survival |
| --- | --- |
| CCOC(=O)c1ccc(NC(=O)Cn2cc(C(=O)c3cccs3)c3ccccc32)cc1 | 62% (inactive) |
| CCOC(=O)C1CCN(c2cc(C)c(C#N)c3nc4ccccc4n23)CC1 | 100% (inactive) |
| Cc1ccc(NC(=O)CCN2C(=O)c3ccccc3Sc3ncccc32)c(Cl)c1 | 74% (inactive) |
| CCN(c1ccccc1)S(=O)(=O)c1nnc(NC(=O)c2cccs2)s1 | 28% (active) |
| Cc1ccc(Cl)cc1N1CCN(C(=O)c2nn(C)c3c2CS(=O)(=O)c2ccccc2-3)CC1 | 58% (active) |
| CC(C)NC(=O)C1CC(c2ccc(Cl)cc2)=NO1 (configuration not stated) | 84% (inactive) |
| CCOc1cc(CNCCSc2nnnn2-c2ccccc2)ccc1OC | 60% (inactive) |
| CCOC(=O)c1ccc(NC(=O)C2CC(=O)N3CCCN=C3S2)cc1 (configuration not stated) | 94% (inactive) |
| Cc1ccc(Cl)cc1NC(=O)c1ccc(NC(=O)N2CCSc3ncccc32)cc1 | 79% (inactive) |
| COc1cc(OC)c(NC(=O)N2CCCn3nc(C)cc32)cc1Cl | 47% (active) |
| Cc1cn2c(=O)cc(COC(=O)c3cccc(NC(=O)c4ccccc4Cl)c3)nc2s1 | 102% (inactive) |
| Cc1cc(NC(=O)C2CCCN(S(=O)(=O)c3cn(C)cn3)C2)ccc1Br (configuration not stated) | 102% (inactive) |
| CC1(C)CC(=O)c2cc(-c3nc(-c4ccc(Cl)cc4)cs3)c(=O)n(-c3cccc(F)c3)c2C1 | 70% (inactive) |
| Cc1cc(C)nc(NC(=O)C(c2ccccc2)c2ccccc2)n1 | 115% (inactive) |
| COc1ccc(-n2ccnc(NCc3cccs3)c2=O)cc1 | 20% (active) |
| Cc1ccc(S(=O)(=O)c2nc(-c3ccc(F)cc3)oc2SCC(=O)c2ccccc2)cc1 | 47% (active) |
| COc1cccc(C(=O)CN2CCN(S(=O)(=O)c3ccc(Cl)cc3)CC2)c1 | 74% (inactive) |
| Cc1ccc(NC(=O)CSc2nnc3scc(-c4ccccc4)n23)cc1 | 15% (active) |
| CCOC(=O)c1ccc(Nc2c(-c3ccc(N(C)C)cc3)nc3nc[nH]n23)cc1 | 102% (inactive) |
| COc1ccc(NC(=O)CSc2nc(-c3ccc(OC)cc3)[nH]c2-c2ccc(OC)cc2)cc1 | 71% (inactive) |
| CCOc1ccccc1NC(=O)N1CCCC(c2nc3c(nnn3Cc3ccc(C)cc3)c(=O)[nH]2)C1 (configuration not stated) | 82% (inactive) |
| O=C(NCc1cccs1)c1ccc2c(c1)sc1nc(-c3ccc(F)cc3)cn12 | 71% (inactive) |

| SMILES | survival |
| --- | --- |
| O=[N+]([O-])c1cc(-c2nc(-c3ccccc3)no2)ccc1NCCc1ccccc1 | 58% (inactive) |
| CN1C(C(=O)Nc2cccc(O)c2)=CC(c2ccco2)=NS1(=O)=O | 88% (inactive) |
| Nc1cc(=O)nc(SCC(=O)Nc2ccc(F)cc2)n1-c1cccc(Cl)c1 | 145% (inactive) |
| O=C(NCC1CCCO1)C12CC3CC(CC(C3)C1)C2 (configuration not stated) | 109% (inactive) |
| O=c1c2oc3ccccc3c2n(Cc2ccc(F)cc2)c(=O)n1Cc1ccco1 | 71% (inactive) |
| O=c1cc(-c2ccccc2)nc(SCc2nc(-c3ccccc3Cl)no2)[nH]1 | 69% (inactive) |
| Clc1ccc(CCNC(c2cccc(Cl)c2)c2nnc(-c3ccccc3)o2)cc1 (configuration not stated) | 11% (active) |
| O=C(Nc1nnc(S(=O)(=O)N2CCCCCC2)s1)c1ccccc1F | 47% (active) |
| CCOC(=O)c1c(-c2ccccc2)csc1NC(=O)c1nc(S(=O)(=O)CC)ncc1Cl | 11% (active) |
| CCOc1cc(C2c3c(oc4ccccc4c3=O)C(=O)N2c2ccccn2)ccc1O (configuration not stated) | 109% (inactive) |
| CCc1ccccc1NC(=O)C1CCN(C2=NS(=O)(=O)C(c3ccc(C)c(C)c3)=C2C)CC1 | 80% (inactive) |
| CCOc1ccc(NC(=O)CCc2c(C)nc3cc(-c4ccc(Cl)cc4)nn3c2C)cc1 | 35% (active) |
| Cc1ccc(-n2nnnc2CNC(=O)C(C)C)cc1C | 105% (inactive) |
| CC(C)N(Cc1nc(-c2ccc(Cl)cc2)no1)C(=O)c1ccc(C(C)(C)C)cc1 | -1% (active) |
| COc1ccccc1-c1nn(CCC(=O)Nc2cccc(C(C)=O)c2)c2nc(C)cc(C)c12 | 69% (inactive) |
| COc1ccccc1CNC(=O)CCCn1c(=O)c2cccn2c2ccccc21 | 76% (inactive) |
| Cc1ccc(S(=O)(=O)c2nc(-c3cccc(C)c3)oc2N2CCCCC2)cc1 | 6% (active) |
| CC(C)(C)OC(=O)N1CCC(c2c(C(=O)NCCN3CCC(Cc4ccccc4)CC3)cnn2-c2ccc(F)cc2)CC1 | 47% (active) |
| Cc1cccc(NC(=O)C2CCN(S(=O)(=O)c3ccc(F)cc3)CC2)c1C | 60% (inactive) |
| CCc1ccc2oc(C(=O)Nc3ccccc3OC)cc(=O)c2c1 | 49% (inactive) |
| CCC(=O)NC1CC(=O)N(c2ccc3c(c2)OCCO3)C1 (configuration not stated) | 82% (inactive) |
